Shown are actives, neighbours in structure and some others; about 1.7% of the full set was active somewhere.
PTHR1 agonist: activates the human parathyroid hormone receptor PTHR1; HEK293 GP2 PTHR1 cells, GloSensor cAMP luminescence, 1 h; Potency, µM (highest dose often 115 µM), for inactives: at the highest dose activation, actives largely listed as activators; 410,000 tested, 0.075% active; AID 743266; note: nearly all actives have a fitted effect of over 55% in size
Target sequence (Q03431 whole entry, looked up): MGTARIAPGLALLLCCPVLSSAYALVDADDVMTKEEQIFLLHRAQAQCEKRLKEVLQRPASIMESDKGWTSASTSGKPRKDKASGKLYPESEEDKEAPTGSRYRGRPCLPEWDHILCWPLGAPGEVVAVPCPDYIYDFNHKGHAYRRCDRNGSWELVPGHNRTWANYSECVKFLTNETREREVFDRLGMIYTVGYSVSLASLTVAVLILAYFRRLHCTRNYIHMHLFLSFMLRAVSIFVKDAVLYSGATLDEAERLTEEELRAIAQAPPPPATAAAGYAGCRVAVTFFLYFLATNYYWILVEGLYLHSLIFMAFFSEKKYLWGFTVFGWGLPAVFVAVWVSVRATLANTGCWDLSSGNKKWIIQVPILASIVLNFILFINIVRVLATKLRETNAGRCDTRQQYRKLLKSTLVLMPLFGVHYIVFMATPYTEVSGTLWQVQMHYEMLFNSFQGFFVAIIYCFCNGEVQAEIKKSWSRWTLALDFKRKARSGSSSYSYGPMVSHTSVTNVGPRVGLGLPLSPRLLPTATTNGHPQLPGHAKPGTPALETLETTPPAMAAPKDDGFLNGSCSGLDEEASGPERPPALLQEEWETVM
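HEK-293-derived GP2 cells expressing PTHR1 and a GloSensor cAMP reporter, 3,000/well, plated overnight, given luciferin plus IBMX (each 0.5 mM as added) for 1 h at 37 °C, then compound for 1 h at 37 °C. Luminescence was read after 15 min at room temperature.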
GLP1R inv ag: inverse agonists of human GLP-1 receptor; Potency, µM (doses to about 38.3 µM), without a hit: at the highest dose activity change, negative = inhibition, hits mostly inhibitors; P43220; 410,000 tested, 1.6% active; AID 624417; HEK293 GLP-1R CRE-luciferase, luminescence, 24 h; GLP-1R form is constitutively active; note: % is set by controls: 0 for no effect and ±100 for the full control effect; nearly all actives have a fitted effect of over 55% in size
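GLP-1R inverse agonism mode: basal reporter luminescence in engineered HEK293 cells measured after one day of compound exposure at 37 deg C, with a 12 min room-temperature detection step.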
GLP1R ag: activates the human GLP-1 receptor | P43220 | HEK293 GLP-1R CRE-luciferase, luminescence, 4-6 h; cells express a hypersensitive GLP-1R form | Potency, µM (titrated, usually from 45.6 µM), inactives show at the top dose activation, usual class: activators | 380,000 tested, 0.007% active; note: % of control where 0% means no effect
GLP1R cytotox: cytotoxicity in counter-screen for GLP-1R inverse agonists | Potency, µM (titrated, usually from 38.3 µM), inactives show at the top dose activity change, negative = inhibition, hits mostly inhibitors | AID 624418 | HEK293 cAMP-luciferase reporter cells, luminescence, 24 h | 410,000 tested, 0.13% active;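 note: loss of luciferase light is scored as toxicity; % is set by controls: 0 for no effect and ±100 for the full control effect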
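Seeding density was 200 cells/uL; after overnight-length (12 h) culture, 23 nL compounds went on for 24 h at 37 °C. Readout used a luciferase detection reagent, luminescence taken after 12 min at room temperature.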
Numbers without * were called inactive; i = inactive; u = inconclusive; x = no result given; [ ] = dose if it differs, or a comment. Calls come from the whole dose curve; as a rule, active = well fitted curve in the direction sought with a large enough effect; inconclusive = small, poorly fitted or top-dose-only effect, or another doubt; inactive = no such curve, though single readings can be large; an effect the other way counts as inactive or inconclusive. Potency is the fitted concentration of half-maximal effect.

SMILES | PTHR1 agonist | GLP1R inv ag | GLP1R ag | GLP1R cytotox
COc1ccc2cc(Br)ccc2c1CC(=O)NC(C)(C)C | i | 12.6µM* | 1.7% | 3.1%
COc1ccc(C(=O)NCC(c2ccc(N(C)C)cc2)N2CCc3ccccc32)cc1 (centres undefined) | 19.1% | 10.3% | x | -16.7%
COc1cccc(C(C)N(C)Cc2nc(COc3ccccc3)no2)c1 (centres undefined) | -30.0% | 10µM* | 9.7% | 5.5%
O=C(/C=C/c1cn(-c2ccccc2)nc1-c1cccnc1)N1CCCCC1 | -0.7% | 14.0% | 21.4% | -14.6%
COc1ccc(-n2ncc3c(NC4CCCC4)ncnc32)cc1 | -17.9% | 7.94µM* | x | -21.5%
OCCCn1c(-c2ccccc2)csc1=Nc1ccccc1 | -43.9% | 11.2µM* | 7.0% | 19.1%
CCCc1ccc2oc(C(=O)NCCN3CCCC(C(N)=O)C3)c(C)c2c1 (centres undefined) | i | u | -6.5% | 32.2%
CCN(c1ccccc1)S(=O)(=O)c1ccc(Cl)c(NC(=O)CN(C)Cc2cccc(F)c2)c1 | -18.3% | 5.01µM* | 13.2% | 4.9%
Cc1ccc2nc(-c3cccc(-c4cccc(Cl)c4)c3)c(NCc3ccccc3)n2c1 | -6.6% | 11.2µM* | -13.5% | 0.1%
COc1ccccc1CNCc1cc(Br)ccc1OC | -2.0% | 6.31µM* | 1.9% | -20.1%
COc1ccc(C2c3ccc4ccccc4c3Oc3ncn(CCCN(C)C)c(=N)c32)cc1 (centres undefined) | i | 4.47µM* | 21.2% | u
Cc1nc(-c2ccc(S(=O)(=O)N(C)Cc3ccccc3)cc2)co1 | -43.8% | 0.6% | 14.3% | -5.5%
CSc1ccccc1NC(=O)C1(C)CCN1C(=O)CCC1CCCC1 (centres undefined) | i | u | 11.7% | 2.1%
Cc1ccc(NC(=O)c2oc3ccccc3c2NC(=O)C23CC4CC(CC(C4)C2)C3)cc1 | -51.5% | -3.4% | 1.8% | 0.4%
c1ccc(COc2ncnc3c2ncn3CCCNCC(c2ccccc2)c2ccccc2)cc1 | -27.2% | u | -8.2% | 11.2µM*
CCCOc1ccc(CNC(=O)Cn2cc3c(n2)-c2c(oc(C(=O)N4CCOCC4)c2C)CC3)cc1 | -87.1% | 1.0% | x | -4.2%
CC(C)(C)c1ccc(OCCn2cc(C(=O)c3ccco3)c3ccccc32)cc1 | 3.5% | 7.94µM* | x | -21.2%
CCCCn1c(C23CC4CC(CC(C4)C2)C3)n[nH]c1=S | i | 7.08µM* | -10.6% | -6.2%
CCc1cccc(NC(=O)Cn2c(=O)n(Cc3ccccc3)c(=O)c3c2c2cc(OC)ccc2n3C)c1 | -22.7% | 20.4% | -2.2% | 2.4%
CCC1CCCCN1C(=O)Cn1c(=O)cc(C(F)(F)F)c2c(C)nn(C)c21 (centres undefined) | -7.5% | 10µM* | x | 0.4%
CC[C@]1(O)C[C@H]2CN(CCc3c([nH]c4ccccc34)[C@@](C(=O)OC)(c3cc4c(cc3OC)N(C=O)[C@H]3[C@@](O)(C(=O)OC)[C@H](OC(C)=O)[C@]5(CC)C=CCN6CC[C@]43[C@@H]65)C2)C1 | x | x | 26.4% | x
COc1ccc2c(c1)c1nc3ccccc3nc1n2CCn1c(=O)oc2ccccc21 | 0.398µM* | -2.8% | -10.5% | 2.7%
O=C(NCCc1c[nH]c2ccccc12)C(=O)c1c[nH]c2ccccc12 | -22.2% | 4.47µM* | -4.9% | -29.5%
Cc1cc(-c2nnc(SCC(=O)Nc3ccccc3C(F)(F)F)o2)c(C)n1-c1ccccc1 | -4.1% | 0.891µM* | -21.7% | -5.2%
Cn1cc(S(C)=O)c(=O)c2ccc(F)cc21 (centres undefined) | x | x | -3.5% | x
SMILES | PTHR1 agonist | GLP1R inv ag | GLP1R ag | GLP1R cytotox
Cc1cc(C)c(-c2csc(NC(=O)c3cc([N+](=O)[O-])ccc3N3CCOCC3)n2)c(C)c1 | -25.2% | 8.91µM* | 8.2% | -11.9%
CCCSc1cc(N2CCCC2)nc(-c2ccccc2)n1 | i | 0.2% | -4.5% | 17.6%
C[C@H](O)[C@@H]1CN2CCc3c([nH]c4ccc(-c5ccc6c(c5)OCO6)cc34)[C@@H]2C[C@@H]1N(C)C(=O)Nc1ccc(F)cc1 | -6.9% | 3.98µM* | -7.8% | u
COc1ccc(S(=O)(=O)N(C)C)cc1NCC(=O)Nc1ccc(Br)c(C)c1 | -91.6% | 11.2µM* | 9.3% | -6.5%
CC(C)N(CC(N)=O)C(=O)c1sc2cc(F)ccc2c1Cl | -21.8% | 2.4% | 0.0% | 0.8%
CCOc1ccc(CCN2C(=S)N([C@@H](CC(C)C)CN3CCCC3CN3C(=S)NC[C@@H]3Cc3ccc(O)cc3)C[C@@H]2Cc2ccccc2)cc1 (some centres undefined) | i | 11.2µM* | -0.6% | 0.6%
COc1ccc(OC)c(S(=O)(=O)N2CCC(c3ccncc3)CC2)c1 | -13.4% | 4.0% | x | 7.0%
CC12CCC(=O)N1C(C(=O)Nc1nc3ccc(S(C)(=O)=O)cc3s1)CS2 (centres undefined) | i | 14.4% | 4.2% | -4.0%
CS(=O)(=O)Nc1ccc(-c2nc3ccccc3s2)cc1 | -26.0% | u | x | 0.7%
O=C(Nc1nccs1)C12CC3CC(C1)CC(C(=O)Nc1nccs1)(C3)C2 | -12.1% | 4.47µM* | -23.2% | -13.6%
CCCC(O)(c1ccc(Cl)cc1)C(CN1CCOCC1)c1ccc(Cl)cc1 (centres undefined) | -10.7% | u | 5.4% | -28.6%
COc1ccc(C(=O)Nc2ccc(OCC(F)(F)C(F)F)c(C(F)(F)F)c2)cc1OC | -92.3% | 3.98µM* | 1.6% | -23.9%
Cc1cc(C(=O)N2CCc3c([nH]c4ccccc34)C2c2c(F)cccc2Cl)no1 (centres undefined) | i | 10µM* | -4.9% | -10.7%
O=C1[C@H]2[C@@H](c3ccc(C(F)(F)F)cc3)N[C@]3(CCCN(Cc4ccc(F)cc4)C3=O)[C@H]2C(=O)N1Cc1ccccc1 | -33.4% | 8.91µM* | -6.4% | u
O=C(OCC(=O)N(Cc1ccccc1)Cc1ccccc1)c1ccccc1O | -36.4% | u | 11.1% | -0.1%
O=S(=O)(NCC(c1ccco1)N1CCN(c2ccccc2)CC1)c1ccccc1 (centres undefined) | 0.6% | -29.1% | x | 1.3%
COc1ccc(Nc2c3c(nc4ccc(NC(=O)c5cc(Cl)ccc5OC)cc24)CCCC3)cc1OC | -18.7% | u | -6.4% | u
CCN1C(N(C)CCc2c[nH]c3ccccc23)=N[C@@H](c2cccc(C(F)(F)F)c2)C(C(=O)OC)=C1C | -24.8% | 10µM* | -1.4% | -12.1%
O=C(Nc1nc(-c2ccc(F)c(F)c2)cs1)c1cc([N+](=O)[O-])ccc1N1CCOCC1 | i | 8.9% | 4.6% | -0.3%
COc1ccccc1NC(=O)Cc1csc(NC(=S)Nc2ccc(C)cc2)n1 | i | -14.8% | 0.5% | 3.16µM*

Screening results from PubChem.
